This is part of a sample that, as a whole, favours compounds with a hit. Of some 79,000 tested, about 15% had one in any assay. A number with no mark means an inactive call. Activity calls are given as the source filed them. Rule as the data show it: active = growth inhibition above about 70%; inactive = the rest.
Key:
[1] = NCI Yeast Anticancer Drug Screen. Data for the rad50 strain (AID 155);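 also: 0% = growth of vehicle-only cultures of the same strain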; settings: S. cerevisiae rad50 strain growth inhibition, stronger effect = higher value
Summary of the method: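 Growth of the mutant yeast was measured after compound exposure and referenced to vehicle-treated cultures.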

[2] = NCI Yeast Anticancer Drug Screen. Data for the mec2-1 strain (AID 157); settings: S. cerevisiae mec2-1 strain, stronger effect = higher value
Summary of the method: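 Strain: mec2-1 (DNA repair/cell cycle alteration). Compound exposure, then growth measured; inhibition expressed relative to vehicle.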

[3] = NCI Yeast Anticancer Drug Screen. Data for the sgs1 mgt1 strain (AID 161);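 also: 0% = growth of cultures given vehicle only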; settings: S. cerevisiae sgs1 mgt1 strain, stronger effect = higher value
Summary of the method: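 Test agents were incubated with a DNA-repair-mutant yeast strain. Growth was then read and compared against vehicle-treated controls.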

[4] = NCI Yeast Anticancer Drug Screen. Data for the cln2 rad14 strain (AID 165);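 also: 0% = growth equal to vehicle treated cultures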; settings: S. cerevisiae cln2 rad14 strain, stronger effect = higher value
Summary of the method: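 Compounds are applied to the cln2 rad14 yeast strain, and growth is then compared with that of vehicle-treated cultures to give inhibition.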

[5] = NCI Yeast Anticancer Drug Screen. Data for the bub3 strain (AID 167); settings: S. cerevisiae bub3 mutant strain, stronger effect = higher value
Summary of the method: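 Whole-cell yeast assay. The mutant strain was incubated with compounds, and growth inhibition was determined by comparison with vehicle-treated cells.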

[6] = NCI Yeast Anticancer Drug Screen. Data for the mlh1 rad18 strain (AID 175); settings: S. cerevisiae mlh1 rad18 strain growth inhibition, stronger effect = higher value
Summary of the method: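 Read-out is yeast growth inhibition, calculated against vehicle-only controls. The compound was applied to a strain engineered with DNA damage repair alterations.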

[7] = at 5.0 µM (retest, dose inferred, filed as 0.5)
[8] = at 50.0 µM (retest, dose inferred, filed as 5.0)

CCCCCCCCC(=O)NCCN(CCN)C(=O)CCCCCCCC
growth inhibition [1, 7]: -82% | growth inhibition [1, 8]: 97% (active) | growth inhibition ([1]; at 50.0 µM): 90.2% (active) | growth inhibition [2, 7]: -43% | growth inhibition [2, 8]: 98% (active) | growth inhibition ([2]; at 50.0 µM): 93.1% (active) | growth inhibition [3, 7]: -33% | growth inhibition [3, 8]: 97% (active) | growth inhibition ([3]; at 50.0 µM): 91.7% (active) | growth inhibition [4, 7]: -24% | growth inhibition [4, 8]: 98% (active) | growth inhibition ([4]; at 50.0 µM): 89.9% (active) | growth inhibition [5, 7]: -47% | growth inhibition [5, 8]: 97% (active) | growth inhibition ([5]; at 50.0 µM): 90.1% (active) | growth inhibition [6, 7]: -68% | growth inhibition [6, 8]: 97% (active) | growth inhibition ([6]; at 50.0 µM): 90% (active)

CNc1ccc(N)cc1
growth inhibition [1, 7]: 6% | growth inhibition [1, 8]: -9% | growth inhibition ([1]; at 50.0 µM): -15.1% | growth inhibition [2, 7]: -2% | growth inhibition [2, 8]: -5% | growth inhibition ([2]; at 50.0 µM): 21.6% | growth inhibition [3, 7]: -8% | growth inhibition [3, 8]: -2% | growth inhibition ([3]; at 50.0 µM): -3.85% | growth inhibition [4, 7]: 5% | growth inhibition [4, 8]: 1% | growth inhibition ([4]; at 50.0 µM): 26.4% | growth inhibition [5, 7]: 9% | growth inhibition [5, 8]: 8% | growth inhibition ([5]; at 50.0 µM): 7.1% | growth inhibition [6, 7]: 0% | growth inhibition [6, 8]: -5% | growth inhibition ([6]; at 50.0 µM): -15.2%

Cc1c(C2CC(=O)NC2=O)c2ccccc2n1C (stereo not given)
growth inhibition [1, 7]: 3% | growth inhibition [1, 8]: 3% | growth inhibition ([1]; at 50.0 µM): 6.55% | growth inhibition [2, 7]: -1% | growth inhibition [2, 8]: 0% | growth inhibition ([2]; at 50.0 µM): 6.25% | growth inhibition [3, 7]: -1% | growth inhibition [3, 8]: -1% | growth inhibition ([3]; at 50.0 µM): -13.8% | growth inhibition [4, 7]: -4% | growth inhibition [4, 8]: -5% | growth inhibition ([4]; at 50.0 µM): 69% | growth inhibition [5, 7]: 4% | growth inhibition [5, 8]: 3% | growth inhibition ([5]; at 50.0 µM): -20.6% | growth inhibition [6, 7]: 2% | growth inhibition [6, 8]: 3% | growth inhibition ([6]; at 50.0 µM): 7.8%

C/C=C(/CN/C(=C\[N+](=O)[O-])c1ccccc1)c1ccccc1
growth inhibition [1, 7]: 0% | growth inhibition [1, 8]: 87% (active) | growth inhibition ([1]; at 50.0 µM): 96.5% (active) | growth inhibition [2, 7]: -4% | growth inhibition [2, 8]: 86% (active) | growth inhibition ([2]; at 50.0 µM): 95% (active) | growth inhibition [3, 7]: 0% | growth inhibition [3, 8]: 79% (active) | growth inhibition ([3]; at 50.0 µM): 94.3% (active) | growth inhibition [4, 7]: -1% | growth inhibition [4, 8]: 37% | growth inhibition ([4]; at 50.0 µM): 75.2% (active) | growth inhibition [5, 7]: 8% | growth inhibition [5, 8]: 74% (active) | growth inhibition ([5]; at 50.0 µM): 92.7% (active) | growth inhibition [6, 7]: -8% | growth inhibition [6, 8]: 84% (active) | growth inhibition ([6]; at 50.0 µM): 95.5% (active)

O=C(O/N=C1/CCC/C1=C\c1ccccc1)c1ccccc1
growth inhibition [1, 7]: 33% | growth inhibition [1, 8]: 97% (active) | growth inhibition ([1]; at 50.0 µM): 96.5% (active) | growth inhibition [2, 7]: 46% | growth inhibition [2, 8]: 99% (active) | growth inhibition ([2]; at 50.0 µM): 98.2% (active) | growth inhibition [3, 7]: 78% (active) | growth inhibition [3, 8]: 99% (active) | growth inhibition ([3]; at 50.0 µM): 98.8% (active) | growth inhibition [4, 7]: 25% | growth inhibition [4, 8]: 98% (active) | growth inhibition ([4]; at 50.0 µM): 97% (active) | growth inhibition [5, 7]: 15% | growth inhibition [5, 8]: 99% (active) | growth inhibition ([5]; at 50.0 µM): 96.3% (active) | growth inhibition [6, 7]: 57% | growth inhibition [6, 8]: 98% (active) | growth inhibition ([6]; at 50.0 µM): 98.3% (active)

Cc1c(N)cccc1[N+](=O)[O-]
growth inhibition [1, 7]: 2% | growth inhibition [1, 8]: 8% | growth inhibition ([1]; at 50.0 µM): 97.8% (active) | growth inhibition [2, 7]: -6% | growth inhibition [2, 8]: 6% | growth inhibition ([2]; at 50.0 µM): 98.6% (active) | growth inhibition [3, 7]: -3% | growth inhibition [3, 8]: -1% | growth inhibition ([3]; at 50.0 µM): 97.4% (active) | growth inhibition [4, 7]: -1% | growth inhibition [4, 8]: 7% | growth inhibition ([4]; at 50.0 µM): 95.5% (active) | growth inhibition [5, 7]: 3% | growth inhibition [5, 8]: 15% | growth inhibition ([5]; at 50.0 µM): 98.2% (active) | growth inhibition [6, 7]: 0% | growth inhibition [6, 8]: 2% | growth inhibition ([6]; at 50.0 µM): 98.5% (active)

CCCCCCCCSCc1ccc(N)cc1
growth inhibition [1, 7]: 23% | growth inhibition [1, 8]: 97% (active) | growth inhibition ([1]; at 50.0 µM): 89.7% (active) | growth inhibition [2, 7]: 12% | growth inhibition [2, 8]: 98% (active) | growth inhibition ([2]; at 50.0 µM): 91.4% (active) | growth inhibition [3, 7]: 37% | growth inhibition [3, 8]: 98% (active) | growth inhibition ([3]; at 50.0 µM): 90.5% (active) | growth inhibition [4, 7]: 39% | growth inhibition [4, 8]: 98% (active) | growth inhibition ([4]; at 50.0 µM): 89.5% (active) | growth inhibition [5, 7]: 51% | growth inhibition [5, 8]: 98% (active) | growth inhibition ([5]; at 50.0 µM): 89% (active) | growth inhibition [6, 7]: 20% | growth inhibition [6, 8]: 97% (active) | growth inhibition ([6]; at 50.0 µM): 89.6% (active)

N#CSc1cc(SC#N)c2ccccc2c1N
growth inhibition [1, 7]: 0% | growth inhibition [1, 8]: -3% | growth inhibition ([1]; at 50.0 µM): 70.2% (active) | growth inhibition [2, 7]: -2% | growth inhibition [2, 8]: -12% | growth inhibition ([2]; at 50.0 µM): 62.9% | growth inhibition [3, 7]: 3% | growth inhibition [3, 8]: -9% | growth inhibition ([3]; at 50.0 µM): 57.9% | growth inhibition [4, 7]: 1% | growth inhibition [4, 8]: -27% | growth inhibition ([4]; at 50.0 µM): -1.2% | growth inhibition [5, 7]: 19% | growth inhibition [5, 8]: 28% | growth inhibition ([5]; at 50.0 µM): 81% (active) | growth inhibition [6, 7]: 8% | growth inhibition [6, 8]: -2% | growth inhibition ([6]; at 50.0 µM): 63.5%

COC(=O)c1cc(=O)n(-c2ccccc2OC)c(SC)n1
growth inhibition [1, 7]: 2% | growth inhibition [1, 8]: 83% (active) | growth inhibition ([1]; at 50.0 µM): 89.5% (active) | growth inhibition [2, 7]: -1% | growth inhibition [2, 8]: 73% (active) | growth inhibition ([2]; at 50.0 µM): 89% (active) | growth inhibition [3, 7]: 8% | growth inhibition [3, 8]: 87% (active) | growth inhibition ([3]; at 50.0 µM): 92.5% (active) | growth inhibition [4, 7]: -8% | growth inhibition [4, 8]: 67% | growth inhibition ([4]; at 50.0 µM): 49.4% | growth inhibition [5, 7]: -5% | growth inhibition [5, 8]: 58% | growth inhibition ([5]; at 50.0 µM): 94.8% (active) | growth inhibition [6, 7]: -2% | growth inhibition [6, 8]: 79% (active) | growth inhibition ([6]; at 50.0 µM): 98.1% (active)

CC#CS(=O)(=O)c1ccccc1
growth inhibition [1, 7]: 1% | growth inhibition [1, 8]: 40% | growth inhibition ([1]; at 50.0 µM): 74.7% (active) | growth inhibition [2, 7]: -1% | growth inhibition [2, 8]: 52% | growth inhibition ([2]; at 50.0 µM): 85.5% (active) | growth inhibition [3, 7]: 10% | growth inhibition [3, 8]: 81% (active) | growth inhibition ([3]; at 50.0 µM): 80.7% (active) | growth inhibition [4, 7]: 3% | growth inhibition [4, 8]: 23% | growth inhibition ([4]; at 50.0 µM): 13.9% | growth inhibition [5, 7]: 0% | growth inhibition [5, 8]: 19% | growth inhibition ([5]; at 50.0 µM): 6.35% | growth inhibition [6, 7]: 36% | growth inhibition [6, 8]: 87% (active) | growth inhibition ([6]; at 50.0 µM): 66.6%
